Results filed as inconclusive are left out. Where a call stands in place of a potency, no number is given. Values without a mark were called inactive. Activity calls are given as the source filed them. Unless noted, the call rests on the fitted dose curve; in most records, active means well fitted curve in the direction sought with a large enough effect in the repeat runs; inconclusive means weak or mixed curves; inactive means no such curve, though single readings can be large; an effect the other way counts as inactive or inconclusive.
Columns and labels:
[1] = qHTS assay to identify small molecule that activate the aryl hydrocarbon receptor (AhR) signaling pathway - cell viability counter screen (AID 743086);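 further: HepG2 liver cells carrying the AhR DRE luciferase reporter; series mostly up to about 70 µM; nearly all actives have a fitted effect of over 45% in size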
Summary of the method: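 HepG2-AhR-luc (HG2L7.5c1) cells, 4000/well, treated 24 h at 37 C with compound; viability measured as CellTiter-Fluor fluorescence after 30 min in the same wells as the luciferase read.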

[2] = qHTS assay to identify small molecule antagonists of the peroxisome proliferator-activated receptor gamma (PPARg) signaling pathway - cell viability counter screen (AID 743194); further: nearly all actives have a fitted effect of over 55% in size; further: potency means the concentration at half of the fitted maximal effect
Summary of the method: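 Cytotoxicity counter screen in PPARg-bla HEK293H cells, same wells as reporter assay. Compounds plus 50 nM rosiglitazone (final) for 17 h at 37 C, then viability read by CellTiter-Glo luminescence.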

[3] = qHTS assay for small molecule agonists of the antioxidant response element (ARE) signaling pathway - cell viability counter screen (AID 743203; calls by dose curve; further: nearly all actives have a fitted effect of over 55% in size; further: potency means the concentration at half of the fitted maximal effect)
Summary of the method: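 HepG2 cells carrying ARE-driven beta-lactamase; 2,000 cells/well; 5 hrs plating; compound pinned from DMSO; 16 hrs 37C/5% CO2; CellTiter-Glo added; 30 min RT; luminescence.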

[4] = qHTS assay for small molecule activators of the heat shock response signaling pathway - cell viability counter screen (AID 743209); further: nearly all actives have a fitted effect of over 50% in size
Summary of the method: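 Luminescence from CellTiter-Glo, added after the beta-lactamase FRET read, gave the viability signal. Cells were HSE-bla HeLa treated with DMSO-dissolved compounds for 5 h at 37 C following overnight plating.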

[5] = qHTS assay for small molecule activators of the heat shock response signaling pathway (AID 743210; active means well fitted activation curve with a large enough effect in the signal ratio in the repeat runs, with a control signal flat, not every such curve was filed as active; the % refers to the signal ratio; further: series mostly up to about 63 µM)
Summary of the method: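 HSE-bla HeLa cells (beta-lactamase reporter under heat shock response elements), plated overnight, then exposed to compounds 5 h at 37 C; LiveBLAzer B/G FRET substrate added, 2.5 h at room temperature, fluorescence intensity read.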

[6] = qHTS assay to identify small molecule agonists of the peroxisome proliferator-activated receptor delta (PPARd) signaling pathway - cell viability counter screen (AID 743211); further: nearly all actives have a fitted effect of over 55% in size; further: potency means the concentration at half of the fitted maximal effect
Summary of the method: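 Luminescent ATP viability assay (CellTiter-Glo, 30 min RT) in UAS-bla HEK293H cells carrying the PPAR delta reporter construct, 3000 cells/well, after a 17 h compound treatment at 37 C.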

[7] = target: Peroxisome proliferator-activated receptor delta (Homo sapiens) (UniProt Q03181); assay: qHTS assay to identify small molecule agonists of the peroxisome proliferator-activated receptor delta (PPARd) signaling pathway (AID 743212; calls by dose curve)
Sequence of Peroxisome proliferator-activated receptor delta (Homo sapiens) (Q03181 whole entry, looked up): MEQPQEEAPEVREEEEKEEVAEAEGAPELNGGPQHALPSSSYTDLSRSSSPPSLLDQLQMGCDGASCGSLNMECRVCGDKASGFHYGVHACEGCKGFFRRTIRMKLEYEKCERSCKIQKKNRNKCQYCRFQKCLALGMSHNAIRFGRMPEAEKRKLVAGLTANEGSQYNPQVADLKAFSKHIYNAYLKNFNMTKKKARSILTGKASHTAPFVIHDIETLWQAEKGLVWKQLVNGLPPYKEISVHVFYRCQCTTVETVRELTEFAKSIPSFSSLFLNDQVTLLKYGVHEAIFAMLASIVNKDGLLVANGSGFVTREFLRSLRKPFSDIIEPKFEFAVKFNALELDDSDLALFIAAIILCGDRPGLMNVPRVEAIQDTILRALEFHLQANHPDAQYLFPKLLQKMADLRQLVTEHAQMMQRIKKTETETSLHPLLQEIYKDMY
Summary of the method: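 GeneBLAzer UAS-bla HEK293H cells carrying a PPARδ construct were exposed to compounds at 37 °C. Beta-lactamase activity was read by FRET fluorescence after 2 h at room temperature with LiveBLAzer B/G substrate.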

[8] = qHTS assay to identify small molecule antagonists of the peroxisome proliferator-activated receptor delta (PPARd) signaling pathway - cell viability counter screen (AID 743213); further: nearly all actives have a fitted effect of over 50% in size; further: potency means the concentration at half of the fitted maximal effect
Summary of the method: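 Cytotoxicity counter screen: CellTiter-Glo luminescence read 30 min after addition, in the same wells as the reporter assay. There, PPARd UAS-bla HEK293H cells (3000/well) were treated 17 h at 37 C with compound and 300 nM L165041.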

[9] = target: Peroxisome proliferator-activated receptor delta (Homo sapiens) (UniProt Q03181); assay: qHTS assay to identify small molecule antagonists of the peroxisome proliferator-activated receptor delta (PPARd) signaling pathway (AID 743215; active means well fitted inhibition curve with a large enough effect in the signal ratio in the repeat runs, not every such curve was filed as active; the % refers to the signal ratio;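 further: cells stimulated with agonist L165041 at 300 nM final during compound exposure; series mostly up to about 62 µM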)
Summary of the method: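 Read-out is beta-lactamase FRET fluorescence, measured 2 h after substrate addition at room temperature. Beforehand, UAS-bla HEK293H cells carrying the PPARd reporter were exposed to compounds with L165041 at 300 nM final for 17 h at 37 C.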

[10] = target: Bile acid receptor (Homo sapiens) (UniProt Q96RI1); assay: qHTS assay to identify small molecule antagonists of the farnesoid-X-receptor (FXR) signaling pathway (AID 743217; active means well fitted inhibition curve with a large enough effect in the signal ratio in the repeat runs, not every such curve was filed as active; the % refers to the signal ratio)
Sequence of Bile acid receptor (Homo sapiens) (Q96RI1 whole entry, looked up): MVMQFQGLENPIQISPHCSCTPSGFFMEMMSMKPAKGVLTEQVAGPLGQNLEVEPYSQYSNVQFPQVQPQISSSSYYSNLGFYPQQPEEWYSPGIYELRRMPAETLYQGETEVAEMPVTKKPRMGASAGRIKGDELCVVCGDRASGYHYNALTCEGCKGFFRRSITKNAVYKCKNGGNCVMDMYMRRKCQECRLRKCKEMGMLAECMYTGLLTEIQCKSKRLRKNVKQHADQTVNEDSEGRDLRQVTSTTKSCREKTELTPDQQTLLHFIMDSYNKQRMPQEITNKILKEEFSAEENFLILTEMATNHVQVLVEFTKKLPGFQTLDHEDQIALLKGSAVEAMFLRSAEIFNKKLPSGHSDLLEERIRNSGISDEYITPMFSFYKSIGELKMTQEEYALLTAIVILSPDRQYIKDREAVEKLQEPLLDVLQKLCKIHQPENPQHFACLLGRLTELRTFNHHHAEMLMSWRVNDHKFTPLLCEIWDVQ
Summary of the method: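 HEK 293T FXR-UAS-bla, 5000 cells/well; compound + CDCA 50 uM final; 16 h, 37 °C; B/G FRET substrate 2 h RT; fluorescence.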

[11] = target: Bile acid receptor (Homo sapiens) (UniProt Q96RI1); assay: qHTS assay to identify small molecule agonists of the farnesoid-X-receptor (FXR) signaling pathway (AID 743220; active means well fitted activation curve with a large enough effect in the signal ratio in the repeat runs, not every such curve was filed as active; the % refers to the signal ratio)
Summary of the method: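 Beta-lactamase reporter under UAS control in GeneBLAzer FXR HEK 293T cells (5000/well) measured with LiveBLAzer FRET substrate after 2 h at room temperature. Compound exposure lasted 16 h at 37C.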

[12] = qHTS assay to identify small molecule antagonists of the farnesoid-X-receptor (FXR) signaling pathway - cell viability counter screen (AID 743221; active means well fitted cell-killing curve with a large enough effect in the repeat runs, not every such curve was filed as active; further: nearly all actives have a fitted effect of over 50% in size; further: potency means the concentration at half of the fitted maximal effect)
Summary of the method: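 In GeneBLAzer FXR-UAS-bla HEK 293T cells stimulated with 50 uM chenodeoxycholic acid (final), compounds acted for 16 h at 37 C. Viability was assessed afterwards by CellTiter-Glo luminescence.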

[13] = target: Vitamin D3 receptor (Homo sapiens) (UniProt P11473); assay: qHTS assay to identify small molecule agonists of the vitamin D receptor (VDR) signaling pathway (AID 743222; calls by dose curve)
Sequence of Vitamin D3 receptor (Homo sapiens) (P11473 whole entry, looked up): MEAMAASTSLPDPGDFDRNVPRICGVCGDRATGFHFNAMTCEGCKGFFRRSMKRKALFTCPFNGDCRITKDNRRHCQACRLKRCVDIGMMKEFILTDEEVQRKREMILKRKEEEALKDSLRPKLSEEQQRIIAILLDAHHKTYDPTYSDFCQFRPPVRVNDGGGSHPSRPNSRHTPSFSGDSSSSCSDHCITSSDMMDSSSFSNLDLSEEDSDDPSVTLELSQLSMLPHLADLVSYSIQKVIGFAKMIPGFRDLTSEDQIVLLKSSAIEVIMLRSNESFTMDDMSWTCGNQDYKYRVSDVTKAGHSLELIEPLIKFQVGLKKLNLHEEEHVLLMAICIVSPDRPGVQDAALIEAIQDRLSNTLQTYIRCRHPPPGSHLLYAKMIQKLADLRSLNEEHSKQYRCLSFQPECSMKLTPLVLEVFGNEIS
Summary of the method: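 VDR-bla cells, 2,000/well; 4 h preincubation 37C; cpd (DMSO) 16 h; LiveBLAzer B/G substrate 2 h RT; fluorescence intensity read.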

[14] = target: Peroxisome proliferator-activated receptor gamma (Homo sapiens) (UniProt P37231); assay: qHTS assay to identify small molecule antagonists of the peroxisome proliferator-activated receptor gamma (PPARg) signaling pathway (AID 743191; calls by dose curve; further: series mostly up to about 63 µM; nearly all actives have a fitted effect of over 30% in size)
Sequence of Peroxisome proliferator-activated receptor gamma (Homo sapiens) (P37231 whole entry, looked up): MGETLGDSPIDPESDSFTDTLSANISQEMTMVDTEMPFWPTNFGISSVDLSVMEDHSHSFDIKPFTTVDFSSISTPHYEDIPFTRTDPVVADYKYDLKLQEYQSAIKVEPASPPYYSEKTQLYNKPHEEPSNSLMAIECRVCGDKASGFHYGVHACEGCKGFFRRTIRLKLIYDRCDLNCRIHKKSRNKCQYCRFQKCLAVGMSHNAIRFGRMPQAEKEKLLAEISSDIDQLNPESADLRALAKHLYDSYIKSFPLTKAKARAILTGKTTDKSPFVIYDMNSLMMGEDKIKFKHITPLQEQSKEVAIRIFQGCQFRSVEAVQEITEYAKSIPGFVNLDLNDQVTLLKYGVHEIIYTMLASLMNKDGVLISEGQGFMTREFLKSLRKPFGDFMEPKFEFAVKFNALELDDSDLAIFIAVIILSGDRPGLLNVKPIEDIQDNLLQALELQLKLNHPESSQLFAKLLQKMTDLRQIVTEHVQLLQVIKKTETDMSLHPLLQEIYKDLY
Summary of the method: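 GeneBLAzer PPARg UAS-bla HEK293H cells, 5 h post-plating, exposed to compounds 17 h at 37C. LiveBLAzer B/G FRET substrate added for 1 h at room temperature; beta-lactamase reporter read by fluorescence intensity.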

[15] = qHTS assay to identify small molecule agonists of the farnesoid-X-receptor (FXR) signaling pathway - cell viability counter screen (AID 743218); further: nearly all actives have a fitted effect of over 45% in size; further: potency means the concentration at half of the fitted maximal effect
Summary of the method: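 HEK 293T FXR-bla cells; 5 h pre-incubation, 16 h compound exposure at 37 C; LiveBLAzer substrate 2 h RT, then CellTiter-Glo 30 min RT, luminescence.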

[16] = target: Vitamin D3 receptor (Homo sapiens) (UniProt P11473); assay: qHTS assay to identify small molecule antagonists of the vitamin D receptor (VDR) signaling pathway (AID 743223; active means well fitted inhibition curve with a large enough effect in the signal ratio in the repeat runs, not every such curve was filed as active; the % refers to the signal ratio)
Summary of the method: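 Agonist 1alpha,25-dihydroxyvitamin D3 (3 nM in well) was added with each compound to VDR-bla cells preincubated 4 h. Cells stood 16 h at 37C, then FRET substrate 2 h at room temperature; fluorescence intensity recorded.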

[17] = qHTS assay for small molecule agonists of the antioxidant response element (ARE) signaling pathway (AID 743202; active means well fitted activation curve with a large enough effect in the signal ratio in the repeat runs, not every such curve was filed as active; the % refers to the signal ratio; further: potency means the concentration at half of the fitted maximal effect)
Summary of the method: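 ARE-bla HepG2 cells (beta-lactamase reporter under the antioxidant response element), plated 5 hours, then exposed to compounds 16 hours at 37 C. LiveBLAzer B/G FRET substrate added for 2 hours at room temperature; fluorescence intensity read.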

CCCCCCc1ccc(-c2ccc(C#N)cc2)cc1
Potency [1]: inactive
Potency [2]: inactive
Potency [3]: inactive
Potency [4]: inactive
Potency [5]: inactive
Potency [6]: inactive
Potency [7]: inactive
Potency [8]: inactive
Potency [9]: inactive
Potency [10]: inactive
Potency [11]: inactive
Potency [12]: inactive

CN(C)CCOC(c1ccccc1)c1ccc(Br)cc1 (centres undefined)
Potency [3]: inactive
Potency [4]: inactive
Potency [5]: inactive
Potency [7]: inactive
Potency [10]: inactive
Potency [11]: inactive
Potency [13]: inactive

O=C(O)C1(C(=O)O)CCC1.[NH2-].[NH2-].[Pt+2]
Potency [14]: inactive
Potency [3]: inactive
Potency [4]: inactive
Potency [5]: inactive
Potency [6]: inactive
Potency [7]: inactive
Potency [9]: inactive
Potency [10]: inactive
Potency [15]: inactive
Potency [11]: inactive

COc1cc2nc(Cl)nc(N)c2cc1OC
Potency [2]: inactive
Potency [3]: inactive
Potency [4]: inactive
Potency [5]: inactive
Potency [6]: inactive
Potency [8]: inactive
Potency [15]: inactive
Potency [12]: inactive
Potency [13]: inactive
outcome [16]: inactive

Cc1ccc(C(=O)Oc2ccc(C(O)CNC(C)(C)C)cc2OC(=O)c2ccc(C)cc2)cc1 (centres undefined)
Potency [2]: inactive
Potency [5]: inactive
Potency [6]: 29.8 µM (active)
Potency [11]: inactive
Potency [12]: inactive

C/C=C(/C(=C/C)c1ccc(OC(C)=O)cc1)c1ccc(OC(C)=O)cc1
Potency [17]: 13.3 µM (active)
Potency [3]: inactive
Potency [4]: inactive
Potency [7]: inactive
Potency [9]: inactive
Potency [15]: inactive
Potency [12]: inactive
Potency [13]: inactive

COc1ccc2cccc(CCNC(C)=O)c2c1
Potency [14]: inactive
Potency [17]: inactive
Potency [3]: inactive
Potency [4]: inactive
Potency [5]: inactive
Potency [6]: inactive
Potency [8]: inactive
Potency [15]: inactive
Potency [12]: inactive
Potency [13]: inactive
outcome [16]: inactive

CCCCC
Potency [1]: inactive
Potency [17]: inactive
Potency [3]: inactive
Potency [4]: inactive
Potency [5]: inactive
Potency [6]: inactive
Potency [7]: inactive
Potency [8]: inactive
Potency [9]: inactive
Potency [10]: inactive
Potency [15]: inactive
Potency [11]: inactive
Potency [13]: inactive
outcome [16]: inactive

O[C@@H](COc1cccc2ncccc12)CN1CCN(C2c3ccccc3[C@@H]3[C@H](c4ccccc42)C3(F)F)CC1 (some centres undefined)
Potency [2]: 13.3 µM (active)
Potency [3]: 15 µM (active)
Potency [4]: inactive
Potency [6]: 9.44 µM (active)
Potency [7]: inactive
Potency [8]: 23.7 µM (active)
Potency [15]: 15 µM (active)
Potency [12]: 21.1 µM (active)

CCOC(=O)C(O)c1ccccc1 (centres undefined)
Potency [14]: inactive
Potency [2]: inactive
Potency [3]: inactive
Potency [4]: inactive
Potency [5]: inactive
Potency [6]: inactive
Potency [8]: inactive
Potency [15]: inactive
Potency [12]: inactive
outcome [16]: inactive

CCN(CC)c1ccc(C(=C2C=CC(=[N+](CC)CC)C=C2)c2cc(S(=O)(=O)O)ccc2S(=O)(=O)[O-])cc1
Potency [2]: inactive
Potency [3]: inactive
Potency [5]: inactive
Potency [8]: inactive
Potency [10]: inactive
Potency [15]: inactive
Potency [11]: inactive
Potency [12]: inactive
Potency [13]: inactive

Source: PubChem BioAssay (Tox21)
